From PubChem BioAssay (EPA / NIEHS)
Active and inactive are the calls of the source. Rule for the calls: active = hit-call score of the fitted dose curve at least 0.9, where 1 is the maximum; inactive = score below 0.9.

Experiments:
[1] = read-out: Matrix Metallopeptidase 1 (MMP1), MMP1 (gene 4312); assay: BSK_BE3C_MMP1: BioMAP Diversity Plus: BE3C Assay for Matrix Metallopeptidase 1 (MMP1) Biomarker Activity (AID 2283024); details: primary human bronchial epithelial cells; actives raise or lower the signal
Method in brief: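 ELISA measurement of MMP-1 after 24 h compound exposure of primary human bronchial epithelial cells. Changes in either direction fitted relative to DMSO; parallel SRB staining checked overt cytotoxicity.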

[2] = read-out: Pselectin, SELP (gene 6403); assay: BSK_4H_Pselectin: BioMAP Diversity Plus: 4H Assay for Pselectin Biomarker Activity (AID 2283026); details: primary human endothelial cells (HUVEC); actives raise or lower the signal
Method in brief: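 ELISA of surface P-selectin on HUVEC, 24 h after dosing, with parallel SRB staining (0.1% after 10% TCA fixation, 560 nm) for overt cytotoxicity. Activity fitted in both directions relative to DMSO.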

[3] = BSK_4H_SRB: Viability Assessment in the BioMAP Diversity Plus: 4H Assay (AID 2283027); details: primary human endothelial cells (HUVEC);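 note: cells exposed to compound for 24 h before staining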;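 for AC50: curves fitted both ways versus DMSO so AC50 may be loss or gain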
Method in brief: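 HUVEC, 24 h post-dose; 10% TCA fix, 0.1% SRB stain, A560 nm. Total protein = overt cytotoxicity, parallel to biomarker read. Bidirectional fit vs DMSO baseline.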

[4] = BSK_BE3C_SRB: Viability Assessment in the BioMAP Diversity Plus: BE3C Assay (AID 2283028); details: primary human bronchial epithelial cells;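 for AC50: fitted both ways so AC50 may mark signal gain or loss versus DMSO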
Method in brief: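 Primary human bronchial epithelium; chemical dosing, 24 h; 10% TCA fix, 0.1% SRB stain, A560; bidirectional fit vs DMSO baseline.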

[5] = read-out: Urokinase-type plasminogen activator receptor (uPAR), PLAUR (gene 5329); assay: BSK_4H_uPAR: BioMAP Diversity Plus: 4H Assay for Urokinase-type plasminogen activator receptor (uPAR) Biomarker Activity (AID 2283030); details: primary human endothelial cells (HUVEC); actives raise or lower the signal
Method in brief: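 HUVEC, 24 h post-dose; uPAR by ELISA; bidirectional fit vs DMSO baseline.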

[6] = read-out: Vascular endothelial growth factor receptor 2 (Homo sapiens) (UniProt P35968); assay: BSK_4H_VEGFRII: BioMAP Diversity Plus: 4H Assay for Vascular endothelial growth factor receptor 2 (VEGFR2) Biomarker Activity (AID 2283031); details: primary human endothelial cells (HUVEC); actives raise or lower the signal;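 for AC50: cell-surface VEGFR2 protein level quantified by ELISA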
Method in brief: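 HUVEC (human primary), 4H system; 24 h post-dose; VEGFRII by ELISA; bidirectional curve fit vs DMSO baseline; gain or loss of signal scored.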

[7] = read-out: Human Leukocyte Antigen - DR isotype (HLADR), HLA-DRA (gene 3122); assay: BSK_BE3C_HLADR: BioMAP Diversity Plus: BE3C Assay for Human Leukocyte Antigen - DR isotype (HLADR) Biomarker Activity (AID 2283032); details: primary human bronchial epithelial cells; actives raise or lower the signal
Method in brief: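 Cell-surface HLA-DR ELISA readout at 24 h after dosing in the BE3C primary human lung bronchial epithelial system; gain or loss of signal against DMSO, with parallel sulforhodamine B staining of total protein for overt cytotoxicity.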

[8] = read-out: Vascular cell adhesion molecule 1 (VCAM1), VCAM1 (gene 7412); assay: BSK_4H_VCAM1: BioMAP Diversity Plus: 4H Assay for Vascular cell adhesion molecule 1 (VCAM1) Biomarker Activity (AID 2283033); details: primary human endothelial cells (HUVEC); actives raise or lower the signal
Method in brief: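 VCAM-1 ELISA read 24 h after chemical dosing of HUVEC in the BioMAP 4H system, with gain or loss of signal fitted relative to DMSO. Parallel SRB staining (560 nm) checked overt cytotoxicity.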

[9] = read-out: Interferon-gamma inducible Protein 10 (IP10), CXCL10 (gene 3627); assay: BSK_BE3C_IP10: BioMAP Diversity Plus: BE3C Assay for Interferon-gamma inducible Protein 10 (IP10) Biomarker Activity (AID 2283034); details: primary human bronchial epithelial cells; actives raise or lower the signal
Method in brief: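 IP-10 quantified by ELISA in human primary bronchial epithelial cell cultures at 24 hours post-dosing. Gain or loss of signal fitted relative to DMSO; parallel SRB staining assessed overt cytotoxicity.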

[10] = read-out: Monokine induced gamma interferon (MIG), CXCL9 (gene 4283); assay: BSK_BE3C_MIG: BioMAP Diversity Plus: BE3C Assay for Monokine induced gamma interferon (MIG) Biomarker Activity (AID 2283035); details: primary human bronchial epithelial cells; actives raise or lower the signal
Method in brief: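 Dose cells (human primary bronchial epithelial), incubate 24 h, quantify MIG by ELISA, then fit concentration–response in both directions relative to DMSO control.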

[11] = read-out: Transforming growth factor beta 1 (TGFb1), TGFB1 (gene 7040); assay: BSK_BE3C_TGFb1: BioMAP Diversity Plus: BE3C Assay for Transforming growth factor beta 1 (TGFb1) Biomarker Activity (AID 2283036); details: primary human bronchial epithelial cells; actives raise or lower the signal
Method in brief: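 ELISA readout of TGF-b1 from human lung bronchial epithelial primary cells, taken 24 h post-treatment. Gain or loss of signal fitted relative to DMSO baseline, with parallel SRB staining for overt cytotoxicity.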

[12] = read-out: urokinase plasminogen activator (uPA), PLAU (gene 5328); assay: BSK_BE3C_uPA: BioMAP Diversity Plus: BE3C Assay for urokinase plasminogen activator (uPA) Biomarker Activity (AID 2283038); details: primary human bronchial epithelial cells; actives raise or lower the signal
Method in brief: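 ELISA read-out of uPA in human lung primary bronchial epithelial cultures, 24 h post-dosing. Gain or loss of signal fitted bidirectionally relative to DMSO baseline; cytotoxicity checked in parallel cultures via SRB total protein stain.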

[13] = read-out: Interleukin-6 (IL6), IL6 (gene 3569); assay: BSK_CASM3C_IL6: BioMAP Diversity Plus: CASM3C Assay for Interleukin-6 (IL6) Biomarker Activity for (AID 2283040); details: primary human coronary artery smooth muscle cells; actives raise or lower the signal
[14] = read-out: Tissue plasminogen activator (tPA), PLAT (gene 5327); assay: BSK_BE3C_tPA: BioMAP Diversity Plus: BE3C Assay for Tissue plasminogen activator (tPA) Biomarker Activity (AID 2283041); details: primary human bronchial epithelial cells; actives raise or lower the signal;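 note: tPA level quantified by ELISA one day after compound addition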
Method in brief: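 tPA measured by ELISA 24 h after dosing human primary bronchial epithelial cells (BE3C system). Changes in either direction were fitted against DMSO. Parallel cultures were stained with SRB to flag overt cytotoxicity.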

[15] = read-out: Interleukin-8 (IL8), CXCL8 (gene 3576); assay: BSK_CASM3C_IL8: BioMAP Diversity Plus: CASM3C Assay for Interleukin-8 (IL8) Biomarker Activity (AID 2283042); details: primary human coronary artery smooth muscle cells; actives raise or lower the signal;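 note: IL-8 protein level quantified by ELISA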
[16] = read-out: Human Leukocyte Antigen - DR isotype (HLADR), HLA-DRA (gene 3122); assay: BSK_CASM3C_HLADR: BioMAP Diversity Plus: CASM3C Assay for Human Leukocyte Antigen - DR isotype (HLADR) Biomarker Activity (AID 2283043); details: primary human coronary artery smooth muscle cells; actives raise or lower the signal;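 note: cell-surface HLA-DR protein level quantified by ELISA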
[17] = BSK_3C_Vis: BioMAP Diversity Plus: 3C Assay for Morphology Visualization (AID 2283025); details: primary human endothelial cells (HUVEC);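 note: fitted both ways so gain or loss versus DMSO counts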;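 for AC50: light microscopy image of cell morphology used as background control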
Method in brief: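 Light-microscopy visualization of HUVEC cultures at 24 h post-treatment, with DMSO as baseline for bidirectional fitting.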

[18] = read-out: Urokinase-type plasminogen activator receptor (uPAR), PLAUR (gene 5329); assay: BSK_BE3C_uPAR: BioMAP Diversity Plus: BE3C Assay for Urokinase-type plasminogen activator receptor (uPAR) Biomarker Activity (AID 2283039); details: primary human bronchial epithelial cells; actives raise or lower the signal;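 note: cells exposed to compound for one day before measurement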
Method in brief: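 uPAR levels were measured by ELISA after 24 h compound treatment of primary human bronchial epithelial cells, fitted in both directions relative to DMSO. Parallel SRB staining served as the cytotoxicity read-out.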

[19] = read-out: Thrombomodulin, THBD (gene 7056); assay: BSK_3C_Thrombomodulin: BioMAP Diversity Plus: 3C Assay for Thrombomodulin Biomarker Activity (AID 2283029); details: primary human endothelial cells (HUVEC); actives raise or lower the signal
Method in brief: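 ELISA measurement of thrombomodulin on HUVEC surface 24 h after chemical dosing; activity fitted in both directions relative to DMSO vehicle.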

[20] = read-out: Plasminogen activator inhibitor-1 (PAI1), SERPINE1 (gene 5054); assay: BSK_BE3C_PAI1: BioMAP Diversity Plus: BE3C Assay for Plasminogen activator inhibitor-1 (PAI1) Biomarker Activity (AID 2283037); details: primary human bronchial epithelial cells; actives raise or lower the signal
Method in brief: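 PAI-1 was measured by ELISA in human primary bronchial epithelial cultures 24 h after chemical dosing, with cytotoxicity checked by SRB total-protein staining in parallel cultures. Activity was fitted in both directions relative to DMSO.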

Measured: AC50

CCCCOC(=O)c1ccc(O)cc1
inactive: [1] | [2] | [3] | [4] | [5] | [6] | [7] | [8] | [9] | [10] | [11] | [12] | [13] | [14] | [15] | [16]

Oc1ccccc1
inactive: [1] | [17] | [2] | [3] | [4] | [5] | [6] | [7] | [8] | [10] | [11] | [12] | [18] | [13] | [15] | [16]

c1ccc(C[n+]2cccc3ccccc32)cc1
inactive: [17] | [2] | [3] | [4] | [19] | [5] | [6] | [7] | [8] | [10] | [11] | [20] | [12] | [13] | [15] | [16]
active: [9] 30.2 µM

c1ccc2ccccc2c1
inactive: [17] | [2] | [3] | [4] | [19] | [5] | [6] | [7] | [8] | [9] | [10] | [11] | [20] | [18] | [13] | [15] | [16]

CC(C)(C)c1cc(/C=C2\SC(N)=NC2=O)cc(C(C)(C)C)c1O
active: [2] 13.3 µM | [3] 28.7 µM | [5] 36.7 µM | [6] 27.4 µM | [7] 7.46 µM | [8] 26.4 µM | [12] 3.97 µM | [13] 36.2 µM | [16] 20 µM
inactive: [1] | [4] | [19] | [9] | [10] | [11] | [15]

C[C@]12CC[C@@H]3c4ccc(O)cc4CC[C@H]3[C@@H]1CC[C@H]2O
inactive: [1] | [2] | [4] | [6] | [7] | [8] | [10] | [11] | [18] | [13] | [15] | [16]
active: [3] 9.1 µM | [5] 12.8 µM

CC[C@H](NC(=O)c1cc(F)ccc1NS(=O)(=O)c1cccc2cccnc12)c1ccccc1
inactive: [1] | [2] | [3] | [4] | [5] | [6] | [7] | [8] | [9] | [10] | [11] | [20] | [18] | [13] | [15] | [16]

Cc1cc2c(cc1C(F)(F)F)N(C(=O)Nc1ccc(Oc3cccnc3C)nc1)CC2
inactive: [1] | [3] | [5] | [6] | [8] | [10] | [11] | [20] | [18] | [13] | [14] | [15]
active: [2] 8.67 µM | [4] 15.8 µM | [7] 5.03 µM | [9] 13.1 µM | [16] 16.6 µM

O=c1ccc2ccccc2o1
inactive: [1] | [2] | [3] | [4] | [5] | [6] | [7] | [8] | [10] | [11] | [20] | [18] | [13] | [14] | [15] | [16]

O=CCCCC=O
inactive: [1] | [17] | [3] | [4] | [5] | [6] | [9] | [10] | [11] | [12] | [13] | [15]
active: [2] 30.7 µM | [7] 33.5 µM | [8] 31.5 µM | [20] 32.8 µM | [16] 30.2 µM

C[C@]12CC[C@@H]3c4ccc(O)cc4CC[C@H]3[C@@H]1CCC2=O
inactive: [2] | [3] | [4] | [19] | [5] | [6] | [7] | [8] | [9] | [10] | [11] | [18] | [13] | [14] | [15] | [16]
active: [1] 3.97 µM

CCCCCCCCOC(=O)c1cc(O)c(O)c(O)c1
inactive: [19] | [6]
active: [1] 33.5 µM | [17] 37.5 µM | [2] 17.8 µM | [3] 15.1 µM | [4] 33.6 µM | [5] 37.7 µM | [7] 22 µM | [8] 6.26 µM | [9] 29.8 µM | [10] 34 µM | [11] 27.2 µM | [13] 3.97 µM | [15] 31.7 µM | [16] 31.9 µM

CN(C)c1ccc(C(=C2C=CC(=[N+](C)C)C=C2)c2ccc(N(C)C)cc2)cc1
active: [1] 0.938 µM | [2] 0.613 µM | [3] 8.49 µM | [4] 7.72 µM | [19] 3.97 µM | [5] 1.42 µM | [6] 0.148 µM | [7] 1.28 µM | [8] 5.55 µM | [10] 6.32 µM | [11] 0.73 µM | [20] 0.228 µM | [13] 6.61 µM | [15] 5.56 µM | [16] 7.11 µM

CCCCOC(=O)CC(CC(=O)OCCCC)(OC(C)=O)C(=O)OCCCC
inactive: [1] | [2] | [3] | [4] | [5] | [6] | [8] | [10] | [11] | [18] | [13] | [14] | [15] | [16]
active: [7] 20 µM
